{
  "source": "PubChem BioAssay (NCATS)",
  "note": "Inconclusive results are not listed. Calls of active or inactive are those of the source. Calls follow the shape of the dose curve; as a rule, active = well fitted activation curve with a large enough effect; inconclusive = small, poorly fitted or top-dose-only effect; inactive = flat fitted curve, though single readings scatter.",
  "data": [
    {"assay": "Cellular Toxicity (caspase-3) Hek293 (AID 664);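 also: cells exposed to compound for 16 h at 37 °C before readout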", "conditions": "HEK293 caspase-3 activation, DMSO = 0%, 100 µM tamoxifen = 100%; series mostly up to 92.2 µM", "description": "NIH Chemical Genomics Center [NCGC]\nNIH Molecular Libraries Screening Centers Network [MLSCN]\nNational Institutes of Environmental Health Sciences [NIEHS]\nNational Toxicology Program [NTP]\nWe have developed a 1536-well cell-based assay for quantitative high throughput screening (qHTS) against a number of cell lines to determine in vitro caspase 3/7 of small molecules. This particular assay uses the Hek 293 cell line which is derived from human embryonic kidney cells.\nNCGC Assay Protocol Summary:\nThe Caspase-Glo 3/7 assay (Promega) is a homogeneous method to measure caspase-3 and caspase-7 activities in cultured cells. The quantitation of caspase 3/7 activity is based on the cleavage of a peptide-aminoluciferin substrate. After caspase cleaves the substrate the free aminoluciferin is liberated and serves as the substrate of luciferase, which generates the light. The luminescent signal is proportional to amount of caspase 3/7 activity present.\nUsing the Caspase-Glo 3/7 assay, the amount of caspase 3/7 activity was measured in the Hek 293 cell line with complete culture medium following compound treatment for 16 hours. The assay was performed in opaque white 1536-well plates. In the screen, tamoxifen and doxorubicin were used as positive controls. Library compounds were measured for their ability to cause the activation of caspase 3/7 in the cell line, as reflected by an increase in luminescence signal, in a concentration-dependent manner. Data were normalized to the controls for basal activity (DMSO only) and 100% stimulation (100 uM tamoxifen). AC50 values were determined from concentration-response data modeled with the standard Hill equation.\nqHTS protocol for caspase 3/7 assay in Hek 293 cells\n[Step] [Parameter] [Value] [Description]\n2. Time; 5 hr; 37 °C incubation\n4. Controls; 23 nL; Tamoxifen 0.23 uM to 100 uM & Doxorubicin 7.0 pM to 100 uM\n5. Time; 16 hr; 37 °C incubation\n6. Reagent; 5 uL; Caspase-Glo 3/7 reagent\n7. Time; 20 min; Room Temperature\n8. Detection; Luminescence; Viewlux plate reader\nKeywords: caspase 3/7, apoptosis, Hek 293 cell line, luminescence, NTPHTS, NTPHTS_NCGC, NIEHS, EPA, DSSTox, MLSMR, MLSCN, NIH Roadmap, qHTS, NCGC", "values": [
      {"smiles": "Cc1cccc(C#N)c1", "outcome": "inactive"},
      {"smiles": "C[C@]12CC[C@H]3[C@@H](CCC4=CC(=O)CC[C@@]43C)[C@@H]1CC[C@@H]2O", "outcome": "inactive"},
      {"smiles": "CC(O)CCl", "note": "(stereo not given)", "outcome": "inactive"},
      {"smiles": "BrCCBr", "outcome": "inactive"},
      {"smiles": "Cc1cccc([N+](=O)[O-])c1", "outcome": "inactive"},
      {"smiles": "C=CCc1ccc2c(c1)OCO2", "outcome": "inactive"},
      {"smiles": "CCCCOCCOP(=O)(OCCOCCCC)OCCOCCCC", "outcome": "inactive"},
      {"smiles": "C1CCC2CCCCC2C1", "note": "(stereo not given)", "outcome": "inactive"},
      {"smiles": "CCc1cccc(CC)c1N(COC)C(=O)CCl", "outcome": "inactive"},
      {"smiles": "C[C@H]1CCCC(=O)CCC/C=C/c2cc(O)cc(O)c2C(=O)O1", "outcome": "inactive"},
      {"smiles": "C/C=C/c1ccc2c(c1)OCO2", "outcome": "inactive"},
      {"smiles": "CN=C=S", "outcome": "inactive"},
      {"smiles": "CCOP(=S)(OCC)SCSC(C)(C)C", "outcome": "inactive"},
      {"smiles": "COC(=O)NC(=S)Nc1ccccc1NC(=S)NC(=O)OC", "outcome": "inactive"},
      {"smiles": "CCCOC(=O)c1ccccc1C(=O)OCCC", "outcome": "inactive"},
      {"smiles": "N#CCCCl", "outcome": "inactive"},
      {"smiles": "Brc1ccccc1", "outcome": "inactive"},
      {"smiles": "ClC(Cl)(Cl)c1ccccc1", "outcome": "inactive"},
      {"smiles": "C=C(C)C#N", "outcome": "inactive"},
      {"smiles": "Clc1nc(Cl)nc(Cl)n1", "outcome": "inactive"},
      {"smiles": "Clc1nc(Cl)nc(Nc2ccccc2Cl)n1", "outcome": "inactive"},
      {"smiles": "COc1ccc(C=O)cc1OC", "outcome": "inactive"},
      {"smiles": "CCCCOC(=O)c1ccccc1C(=O)OCCCC", "outcome": "inactive"},
      {"smiles": "c1nc[nH]n1", "outcome": "inactive"},
      {"smiles": "ClC(Cl)=C(c1ccc(Cl)cc1)c1ccc(Cl)cc1", "outcome": "inactive"},
      {"smiles": "CC(C)(C)OO", "outcome": "inactive"},
      {"smiles": "C=CC1CC=CCC1", "note": "(stereo not given)", "outcome": "inactive"},
      {"smiles": "CNC(=O)O/N=C/C(C)(C)SC", "outcome": "inactive"},
      {"smiles": "O=C1C(Cl)=C(Cl)C(=O)C(Cl)=C1Cl", "outcome": "inactive"},
      {"smiles": "Nc1c(Cl)c(Cl)nc(C(=O)O)c1Cl", "outcome": "inactive"},
      {"smiles": "c1ccc(-c2ccccc2)cc1", "outcome": "inactive"},
      {"smiles": "Brc1ccc(Oc2cc(Br)c(Br)cc2Br)c(Br)c1", "outcome": "inactive"},
      {"smiles": "CCOc1ccc(N)cc1", "outcome": "inactive"},
      {"smiles": "Cc1ccc2ccccc2c1", "outcome": "inactive"},
      {"smiles": "ClC1=C(Cl)C2(Cl)C3C4CC(C5OC45)C3C1(Cl)C2(Cl)Cl", "note": "(stereo not given)", "outcome": "inactive"},
      {"smiles": "C[N+](C)(C)Cc1ccccc1", "outcome": "inactive"},
      {"smiles": "CCC[CH2][Sn]([Cl])([Cl])[Cl]", "outcome": "inactive"},
      {"smiles": "C=CC(=O)OCC", "outcome": "inactive"},
      {"smiles": "NC(=S)Nc1ccccc1", "outcome": "inactive"},
      {"smiles": "OCC(Br)CBr", "note": "(stereo not given)", "outcome": "inactive"}
    ]}
  ]
}
